Assay outcomes deposited in PubChem by National Center for Advancing Translational Sciences (NCATS).
This is a sample that favours compounds with a hit; in the whole collection about 11% have one here.
L3MBTL1 inh: qHTS Assay for the Inhibitors of L3MBTL1. AID 485360, 2010. Potency, µM (titrated, usually from 57.1 µM), without a hit: at the highest dose activity, negative = inhibition, most hits filed as inhibitors. Lethal(3)malignant brain tumor-like protein 1 (Homo sapiens), Q9Y468. actives 0.66% (n = 230,000). AlphaScreen L3MBTL1–H3K9me1 peptide binding; also: % is scaled to controls: 0 for no effect and ±100 for the full control effect; nearly all actives have a fitted effect of over 60% in size
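L3MBTL1 (50 nM) pre-complexed 30 min with biotinylated H3(1-15)K9me1 peptide (75 nM), then compounds added for 30 min at room temperature; AlphaScreen streptavidin donor/nickel chelate acceptor beads (10 ug/mL final) read after 30 min dark incubation.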
G9a block: qHTS Assay for Inhibitors of Histone Lysine Methyltransferase G9a; Histone-lysine N-methyltransferase EHMT2 (Homo sapiens), Q96KQ7; G9a H3K9 monomethylation, AlphaScreen, 2 h; Potency, µM (highest dose often 102 µM), for the others: top-dose activity, negative = inhibition, hits mostly inhibitors; actives 8.8% (n = 350,000); also: % is scaled to controls: 0 for no effect and ±100 for the full control effect; nearly all actives have a fitted effect of over 75% in size
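Step 1: enzyme (final 20 nM) with compound, 15 min RT. Step 2: substrate peptide 500 nM and SAM 20 uM, 2 h RT. Step 3: anti-H3K9me1 antibody and AlphaScreen beads, 10 min, then plate read.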
BAZ2B block: qHTS Assay for Inhibitors of BAZ2B; Bromodomain adjacent to zinc finger domain protein 2B (Homo sapiens), Q9UIF8; AlphaScreen BAZ2B-H3K14Ac peptide displacement; Potency, µM (titrated, usually from 114 µM), for the others: at the top dose activity change, negative = inhibition, hits mostly inhibitors; actives 4.4% (n = 360,000); AID 504333, 2011; also: % is scaled to controls: 0 for no effect and ±100 for the full control effect; nearly all actives have a fitted effect of over 60% in size
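AlphaScreen luminescence quantifies BAZ2B engagement of H3K14Ac peptide; the protein and biotinylated peptide are both at 50 nM final, buffer PBS pH 7.4 with 0.01% Tween-20, all steps at room temperature.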
HP1b binding inh: HTS for Inhibitors of HP1-beta Chromodomain Interactions with Methylated Histone Tails; Chromobox protein homolog 1 (Homo sapiens), P83916; AlphaScreen HP1-beta / biotin-H3K9me3 peptide binding; Potency, µM (top dose mostly 114 µM), without a hit: at the top dose activity change, negative = inhibition, usual class: inhibitors; actives 0.56% (n = 390,000); also: nearly all actives have a fitted effect of over 70% in size
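AlphaScreen: HP1-beta (50 nM) preformed 30 min with biotin-H3(1-18)K9me3 peptide (50 nM) in PBS pH 7.4, 0.01% Tween-20. Compound added for 30 min at RT, then streptavidin donor/nickel chelate acceptor beads (10 ug/mL) for 30 min.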
JMJD2A Tudor: qHTS Assay for Inhibitors of JMJD2A-Tudor Domain. AID 504339, 2011. Lysine-specific demethylase 4A (Homo sapiens), O75164. Potency, µM (series often up to 114 µM), for the others: at the highest dose activity change, negative = inhibition, actives largely listed as inhibitors. actives 4.4% (n = 390,000). AlphaScreen JMJD2A-Tudor / H3K4me3 peptide binding; also: % is scaled to controls: 0 for no effect and ±100 for the full control effect; nearly all actives have a fitted effect of over 50% in size
Target sequence (O75164 whole entry, looked up, the tested form may be a part): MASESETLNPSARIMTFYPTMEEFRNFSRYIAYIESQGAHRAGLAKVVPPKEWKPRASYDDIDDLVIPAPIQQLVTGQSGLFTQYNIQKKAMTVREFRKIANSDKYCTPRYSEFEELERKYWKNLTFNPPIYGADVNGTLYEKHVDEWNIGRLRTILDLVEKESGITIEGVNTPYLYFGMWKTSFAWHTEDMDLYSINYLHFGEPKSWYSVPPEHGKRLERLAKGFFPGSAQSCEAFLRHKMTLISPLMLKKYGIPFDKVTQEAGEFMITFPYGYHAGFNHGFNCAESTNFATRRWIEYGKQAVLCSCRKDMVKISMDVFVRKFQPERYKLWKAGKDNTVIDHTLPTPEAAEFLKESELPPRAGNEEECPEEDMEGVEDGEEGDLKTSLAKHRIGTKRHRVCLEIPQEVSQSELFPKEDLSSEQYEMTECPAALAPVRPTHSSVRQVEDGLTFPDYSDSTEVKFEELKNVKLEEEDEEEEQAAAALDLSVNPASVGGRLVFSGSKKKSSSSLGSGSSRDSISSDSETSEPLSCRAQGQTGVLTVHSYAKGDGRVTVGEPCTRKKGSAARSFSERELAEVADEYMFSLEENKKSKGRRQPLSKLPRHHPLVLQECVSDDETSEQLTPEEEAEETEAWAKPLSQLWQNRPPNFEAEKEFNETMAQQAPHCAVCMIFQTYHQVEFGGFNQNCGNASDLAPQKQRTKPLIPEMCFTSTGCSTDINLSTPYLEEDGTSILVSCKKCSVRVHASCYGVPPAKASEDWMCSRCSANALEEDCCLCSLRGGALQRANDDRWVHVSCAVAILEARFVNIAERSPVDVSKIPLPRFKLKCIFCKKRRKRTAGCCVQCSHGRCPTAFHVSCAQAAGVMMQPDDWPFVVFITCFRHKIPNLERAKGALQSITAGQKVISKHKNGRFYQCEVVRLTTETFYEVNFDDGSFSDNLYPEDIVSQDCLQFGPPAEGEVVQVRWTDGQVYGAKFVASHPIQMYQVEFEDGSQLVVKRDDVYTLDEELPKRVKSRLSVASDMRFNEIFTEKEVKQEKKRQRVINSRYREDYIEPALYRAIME
* hit, by the source's call; [ ] = dose if it differs, or a comment. Calls follow the shape of the dose curve; as a rule, active = well fitted inhibition curve with a large enough effect; inconclusive = small, poorly fitted or top-dose-only effect; inactive = no such curve, though single readings can be large or run the other way. Potency is read from the fitted curve at half-maximal effect.

Screening CCc1ccc(Nc2n[n+](-c3ccccc3)c(/C=C/c3ccccc3)s2)cc1 returned L3MBTL1 inh -9%, G9a block 40µM* and BAZ2B block 28µM*.
Screening CCC(=O)C1=C(c2cccc([N+](=O)[O-])c2)N(C(=O)CC)n2c(nnc2-c2ccccc2)S1 returned G9a block 11%[59 µM], BAZ2B block 1%, HP1b binding inh 43% and JMJD2A Tudor -6%.
For CCOCCCn1c(SCC(=O)Nc2ccccc2CC)nc2ccccc2c1=O the results were G9a block 12%[59 µM], BAZ2B block -2%, HP1b binding inh 25% and JMJD2A Tudor -5%.
For COc1cc(C2C(C(=O)c3ccc(C)o3)=C(O)C(=O)N2c2cc(C)on2)ccc1O (centres undefined) the results were L3MBTL1 inh -4%, G9a block 45µM*, BAZ2B block inconclusive, HP1b binding inh 5% and JMJD2A Tudor inconclusive.
Screening Cc1c(C(=O)N2CCCC2)oc2c1-c1nn(CC(=O)NC(C)c3ccccc3)cc1CC2 (centres undefined) returned G9a block -34%[59 µM], BAZ2B block inconclusive, HP1b binding inh 14% and JMJD2A Tudor inconclusive.
For CCc1ccc(C2NC(C(=O)O)CS2)cc1 (centres undefined) the results were G9a block 3.5µM* and BAZ2B block inconclusive.
For O=S(=O)(Nc1cccc(-c2ccc(N3CCCCC3)nn2)c1)c1cccc(F)c1 the results were G9a block 30%[59 µM], BAZ2B block inconclusive, HP1b binding inh 8%[57 µM] and JMJD2A Tudor -28%.
`CC(=O)c1c(C)oc2ccc(N(C(=O)Oc3ccccc3)S(=O)(=O)c3ccc(C(C)(C)C)cc3)cc12` gave G9a block -40%[59 µM], BAZ2B block -20%, HP1b binding inh 23% and JMJD2A Tudor -13%.
For Cc1ncc(CO)c(/C=N/NC(=S)Nc2ccc(Cl)c(Cl)c2)c1O the results were L3MBTL1 inh inconclusive, BAZ2B block 22µM*, HP1b binding inh inconclusive and JMJD2A Tudor inconclusive.
Cc1ccc(-c2csc3ncn(-n4c(C)ccc4C)c(=O)c23)o1 was read as L3MBTL1 inh -3%, G9a block 10µM*, BAZ2B block inconclusive, HP1b binding inh -6% and JMJD2A Tudor inconclusive.
For Cc1ccc(NC(=O)c2[nH]cnc2C(=O)NN)cc1 the results were L3MBTL1 inh inconclusive, G9a block 21%, BAZ2B block inconclusive, HP1b binding inh 46% and JMJD2A Tudor inconclusive.
`Cc1ccc(-c2nc3ccccc3n2C)o1` gave G9a block 13µM*, BAZ2B block -26%, HP1b binding inh 15% and JMJD2A Tudor -20%.
For Cn1c2ccccc2c2ccc3c(c21)C(=O)C=CC3=O the results were HP1b binding inh 11µM* and JMJD2A Tudor 16µM*.
`COc1ccc(N2CCN(C(c3cccs3)C(C)NS(=O)(=O)c3ccccc3)CC2)cc1` (centres undefined) gave L3MBTL1 inh inconclusive, G9a block inconclusive, BAZ2B block 25µM*, HP1b binding inh -35% and JMJD2A Tudor 10µM*.
Screening CN(C)CCCN1C(=O)c2cccc3c([N+](=O)[O-])ccc(c23)C1=O returned L3MBTL1 inh 12%, G9a block inconclusive, BAZ2B block inconclusive, HP1b binding inh 1% and JMJD2A Tudor -28%.
For CCNc1ncc2nc(-c3cc(F)cc(F)c3)c(=O)n(CCC#N)c2n1 the results were G9a block 11%[0.501 µM].
Screening COc1ccc(N2CCN(CCCNC(=O)CN3CCN(Cc4ccccc4C)C3=O)CC2)cc1 returned L3MBTL1 inh -24%, G9a block inconclusive, BAZ2B block 32µM*, HP1b binding inh inconclusive and JMJD2A Tudor inconclusive.
Cc1cc(NC(c2nnc(-c3ccccc3)o2)c2ccccc2F)ccc1Br (centres undefined) was read as G9a block 18%[59 µM], BAZ2B block 28%, HP1b binding inh 85% and JMJD2A Tudor -7%.
